Data published in the supplement of paper PMC6607015.
Structures can show the parent of a compound that is named as a salt.

What follows are compounds tested on HeLa MZ (assay: LBPA endosome anti-LBPA integrated intensity (sum per cell), Z-score; higher = more LBPA staining). Conditions: compound concentration in added solution (µM; 5 µl added to 20 µl cells): 10; 18 h.
Summary of the method: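 In duplicate 384-well imaging plates, 3,500 HeLa MZ or A431 cells in 20 µl per well were seeded onto 5 µl of 10 µM compound solution. The cells were incubated for 18 h, fixed in 4% PFA and stained with 6C4 anti-LBPA antibody, filipin, propidium iodide and CellTracker green before four 20× images were acquired per well. Values are AcuityXpress-normalised Z-scores of per-cell integrated LBPA or filipin intensity, obtained by MetaXpress segmentation over the whole cell or in LBPA endosomes.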

Structure (SMILES) | LBPA endosome anti-LBPA integrated intensity (z-score)
C=C1C[C@@H]2[C@H](CC[C@]3(C)C(=O)CC[C@@H]23)[C@@]2(C)C=CC(=O)C=C12 [Exemestane] | 0.401
CC[N+]1(C)CCCC(OC(=O)C(O)(c2ccccc2)c2ccccc2)C1 (stereo not drawn) [Pipenzolate bromide] | 0.585
C=CCC1(CC(C)C)C(=O)NC(=O)NC1=O [Butalbital] | -0.493
CCCC(C)C1(CC)C(=O)NC(=O)NC1=O (stereo not drawn) [Pentobarbital] | -1.58
CC(=O)OCC1=C(C(=O)O)N2C(=O)[C@@H](N)[C@H]2SC1 [Cephalosporanic acid, 7-amino] | -1.08
Cc1cccc(C)c1NC1=NCCCS1 [Xylazine] | 0.606
CC(C)(N)Cc1ccccc1 [Phentermine hydrochloride] | 0.854
CN(C)C(=O)Oc1cc(OC(=O)N(C)C)cc(C(O)CNC(C)(C)C)c1 (stereo not drawn) [Bambuterol hydrochloride] | -0.352
CN1C[C@H](C(=O)N[C@]2(C)O[C@@]3(O)[C@@H]4CCCN4C(=O)[C@H](Cc4ccccc4)N3C2=O)C[C@@H]2c3cccc4[nH]cc(c34)C[C@H]21 [Dihydroergotamine tartrate] | 2.55
CCCC(C)(COC(N)=O)COC(=O)NC(C)C (stereo not drawn) [Carisoprodol] | -0.835
O=C(CCCN1CCC2(CC1)C(=O)NCN2c1ccccc1)c1ccc(F)cc1 [Spiperone] | 1.71
CCC1(c2cccc(O)c2)CCCCN(C)C1 (stereo not drawn) [Meptazinol hydrochloride] | -0.173
CN1[C@@H]2CC[C@H]1C[C@@H](OC1c3ccccc3CCc3ccccc31)C2 [Deptropine citrate] | 1.46
